Reference: the supplement of paper PMC7595190

System: MV4-11
Assay: CellTox Green cytotoxicity fluorescence relative to DMSO vehicle (fold of vehicle RFU); higher = more cell death (loss of membrane integrity), active = 2 or more
Description: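 Paediatric AML cell lines (MV4-11, CMK, Kasumi-1; 4x10^4 cells/well, 96-well) treated with single compounds from the Selleckchem apoptosis library at 0.01, 0.1 and 1 µM. Cytotoxicity was read with CellTox Green (RFU, Ex 485/Em 520) at 24, 48 and 72 h and normalised to the 0.1% DMSO vehicle. Normalised RFU >= 2 was taken as a successful, cell-killing treatment.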

Measured: CellTox Green cytotoxicity fluorescence

Cc1cc2c(C(C)C)c(O)c(O)c(C=O)c2c(O)c1-c1c(C)cc2c(C(C)C)c(O)c(O)c(C=O)c2c1O
inactive: 0.01 µM, 24 h 0.979 | 0.01 µM, 48 h 1 | 0.01 µM, 72 h 1 | 0.1 µM, 24 h 1 | 0.1 µM, 48 h 1 | 0.1 µM, 72 h 0.993 | 1 µM, 24 h 0.973 | 1 µM, 48 h 0.959 | 1 µM, 72 h 1.02
